# HT1080 IDH1KD tx: toxicity to HT-1080 IDH1 knockdown cells (counter line); HT-1080 IDH1 knockdown viability, ATP luminescence, 48 h; Potency, µM (series often up to 46.1 µM), most hits filed as cytotoxic; hit rate 2% among 360,000; AID 686971
#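 Knockdown cells (IDH1KD HT-1080) received compounds 2 h after plating at 750 cells/well and were kept 48 h at 37 °C in 5% FBS RPMI. A CellTiter-Glo luminescence read gave % activity for curve fitting.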
# KB-3-1 cytotox: kills parental KB-3-1 adenocarcinoma cells | KB-3-1 viability, CellTiter-Glo ATP luminescence, 72 h | Potency, µM (doses to about 46.1 µM), most hits filed as cytotoxic | hit rate 1.4% among 400,000 | AID 1347075; note: nearly all actives have a fitted effect of over 60% in size
#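 Cytotoxicity in the drug-sensitive parental line KB-3-1 was scored as loss of CellTiter-Glo luminescence following 72 h incubation with compound. Values come from curve fitting of normalized concentration-response data.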
# KB-V1 MDR tox: kills drug-selected multidrug resistant KB-V1 cells; AID 1347076; KB-V1 MDR cells viability, CellTiter-Glo, 72 h; Potency, µM (series often up to 46.1 µM), actives largely listed as cytotoxic; hit rate 3.4% among 400,000; note: nearly all actives have a fitted effect of over 60% in size
#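 Cells of the MDR subline KB-V1 are plated, dosed with compound at multiple concentrations, and incubated 72 h at 37 degrees C; CellTiter-Glo is then added and luminescence read after 10 min.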
# HT1080NT lethal: kills 2HG-producing HT-1080-NT fibrosarcoma cells | HT-1080-NT fibrosarcoma viability, CellTiter-Glo ATP luminescence, 48 h | Potency, µM (top dose mostly 46.1 µM), most hits filed as cytotoxic | hit rate 1.6% among 360,000;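 note: NT is the 2HG producing partner of a matched IDH1 knockdown line; nearly all actives have a fitted effect of over 55% in size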
#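 Luminescent CellTiter-Glo readout after 48 hours of compound exposure at 37 degrees C defined viability of HT-1080-NT cells. Activity was normalized to DMSO wells and cell-free media wells; concentration-response curves were fitted and assigned curve classes.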
# SW480 rerep: DNA re-replication induction in SW480 cells; hit rate 1.8% among 340,000; Potency, µM (highest dose often 46.1 µM), usual class: activators; SW480 DNA re-replication, Hoechst DNA content imaging, 48 h; note: nearly all actives have a fitted effect of over 55% in size
#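 Readout is total intensity of Hoechst-stained nuclei, excited at 405 nm and collected at 500-530 nm. Compound treatment lasted 48 hr at 37 C in 5% CO2 before staining.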
# MCF10A rereplic: DNA re-replication induction in MCF 10a cells; MCF 10A DNA re-replication, Hoechst nuclear intensity, 48 h; Potency, µM (doses to about 46.1 µM), usual class: activators; hit rate 2.9% among 350,000; AID 624296; note: nearly all actives have a fitted effect of over 50% in size
# A number is an active result; – = inactive; ? = inconclusive; · = no result shown; ! = repeats disagree. Compounds with a hit are over-represented: about 8% of the library has one in this group of screens. Calls come from the whole dose curve; as a rule, active = well fitted curve in the direction sought with a large enough effect; inconclusive = small, poorly fitted or top-dose-only effect, or another doubt; inactive = no such curve, though single readings can be large; an effect the other way counts as inactive or inconclusive.
SMILES,HT1080 IDH1KD tx,KB-3-1 cytotox,KB-V1 MDR tox,HT1080NT lethal,SW480 rerep,MCF10A rereplic
CC(C)(C)c1ccc(-c2conc2N)cc1,?,–,–,?,?,17.8µM
CCC(=O)c1ccc(OCC(O)Cn2c(C)nc3ccccc32)cc1 (configuration not stated),23.1µM,–,8.2µM,–,–,–
CCc1cc(Cn2nc(-c3ccccc3)cc2C(=O)NCC2CC2)on1,–,–,–,–,–,0.15µM
Cn1nnnc1SCC(=O)Nc1ccc(Oc2ccc(Cl)cc2)cc1,?,–,–,–,15µM,8.2µM
Nc1nc(N)c2c(ccc3nccc32)[nH]1,4.6µM,?,–,5.8µM,–,?
CC(/C=N/NC(=O)Cc1cccn1C)=C\c1ccccc1,–,–,16µM,–,–,–
COc1cc(NS(=O)(=O)c2ccc3[nH]c4c(c3c2)CCCC4)cc(OC)c1OC,·,0.0651µM,?,·,·,·
CCc1cc(=O)oc2c(CNC(Cc3ccccc3)C(=O)O)c(O)ccc12 (configuration not stated),–,–,–,–,–,–
Cc1ccccc1-c1nc(CN2CCCC2c2ccc(F)cc2)c(C)o1 (configuration not stated),–,–,–,–,–,14.6µM
O=C(Nc1cccnc1)OC1CCCCC1,–,–,–,–,–,–
O=C(NC(c1ccc(Cl)cc1)c1cnccn1)C1CCN(Cc2ccccc2)CC1 (configuration not stated),–,–,–,–,·,·
C/C(=N\NC(=O)COc1ccccc1-c1ccccc1)c1ccccn1,?,?,4.1µM,?,?,–
COc1ccc([C@H]2CN(c3ccc(OC)cc3)C(=O)[C@@H]2CC(=O)Nc2ccc(Br)cc2)cc1,–,?,16µM,–,·,·
CCOC(=O)N1CCN(c2cc(=O)n(Cc3ccc(F)cc3)c(=O)[nH]2)CC1,–,–,–,–,21µM,12µM
CNCCCOc1ccc(Cl)cc1C(C)(C)C,23µM,?,?,?,?,?
Cc1cc(C)cc(OCC(=O)N2N=C(c3cccnc3)CC2(O)C(F)(F)F)c1 (configuration not stated),–,–,?,–,–,–
Cc1cccn2c(=O)c(C(=O)NC3CCCCC3C)c(O)nc12 (configuration not stated),?,?,16.4µM,–,–,–
CCc1nnc(NC(=O)C2CCCN(c3nc4ccccc4s3)C2)s1 (configuration not stated),–,–,15µM,–,–,–
CCN1CCN(Cc2coc3ccc(C)cc3c2=O)CC1,–,–,–,–,–,?
CCOc1cc(/C=C2/C(=O)ON=C2C)ccc1OCc1ccc(F)cc1,–,–,–,–,18µM,?
Cc1ccc(-c2nc3ncccc3o2)cc1NC(=O)c1ccc([N+](=O)[O-])o1,?,?,18µM,?,2.1µM,2.3µM
CC(C)Nc1nc(-c2ccncc2)nc(-c2ccccc2)c1C#N,–,–,–,–,–,–
CCCc1cc(=O)oc2cc(C)cc(OCC(=O)NC(Cc3ccc(Cl)cc3)C(=O)O)c12 (configuration not stated),–,–,–,–,–,–
Fc1ccc(NC(=S)NN=Cc2ccccc2Cl)cc1,–,–,–,–,?,–
COc1ccc(-c2cnn3c4c(c(C)nc23)CCN4C(C)C)cc1OC,–,–,2.1µM,–,?,?
O=C(c1ccco1)N(Cc1ccco1)Cc1cc2ccccc2[nH]c1=O,–,–,?,–,–,–
COc1ccc(NC(=O)CCCn2c(=O)c3sccc3n(Cc3ccc(C)cc3)c2=O)cc1,–,–,–,–,–,?
COc1ccc(N2C(=O)CC(NC34CC5CC(CC(C5)C3)C4)C2=O)c(OC)c1 (configuration not stated),?,–,–,–,–,–

# Bioassay records from PubChem.
